The text below walks through data of PubChem BioAssay AID1063 (University of Pittsburgh Molecular Library Screening Center, 2008).

About 18,000 (9%) of roughly 200,000 compounds were called active. The sample as a whole holds a higher share of actives than the screen did. A number with no mark means an inactive call. No stated cut-off is given here; in the data, active means inhibition above about 50%; inactive means the rest.

As a reminder, the inhibition is the drop in the measured response relative to a control, in per cent.

A short description of the assay: Leishmania major promastigote growth inhibition, primary screen (AID 1063).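 Further: promastigotes grown with compound for 44 hours at 28 °C.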 The conditions noted are these: Leishmania major promastigotes, resazurin fluorescence viability; at 10 µM; hits give high values. Background: Alamar Blue is a resazurin reagent that responds to reducing activity.
As to `COc1cccc2cc(C(C)N(CCCN3CCOCC3)C(=O)Nc3ccc(Cl)cc3)oc12` (stereo not given), the inhibition was 48.2%.

In the case of `O=C(CSc1nc2ccc([N+](=O)[O-])cc2[nH]1)c1ccc(Cl)cc1`, the inhibition was -1.01%. On to `CCn1c(CNS(=O)(=O)c2ccc(Cl)cc2)n[nH]c1=S`, for which the inhibition is -0.27%. For `Cn1cc(/C=C/C(=O)N2CCCC(C(=O)c3ccc(C(F)(F)F)cc3)C2)cn1` (stereo not given), the inhibition is -7.13%. Consider `Cn1cc(CN2CCCC(CO)C2)c(-c2ccc(Oc3ccccc3)cc2)n1` (stereo not given), for which the inhibition was 88.6% (active). As for `COc1ccc(C(=O)NC(=S)Nc2ccc(N3CCCC3)cc2)cc1OC`, the inhibition is 26.5%.

Consider `Cc1ccc(-c2nnn(CC(=O)N(Cc3ccco3)C(C(=O)NC(C)(C)C)c3ccncc3)n2)o1` (stereo not given), for which the inhibition was 4.2%. To `O=C(O)CCC(=O)Nc1nc2ccc([N+](=O)[O-])cc2s1` belongs -7.18%; to `O=C(Cc1ccccc1)Nc1cccc(C(=O)N/N=C/c2ccco2)c1`, -0.83%; to `CC1=C(C)C(=O)OC(C(C)C2CCC3C4CC=C5CC(OC6OC(COC7OC(CO)C(O)C(O)C7O)C(O)C(O)C6O)CC(O)C5(C)C4CCC23C)C1` (stereo not given), -11.1%. To `CC1CN(c2nc(-c3ccccc3)nnc2-c2ccccc2)CC(C)O1` (stereo not given) belongs 5.94%; to `CCCn1nc(Oc2nc(NC(C)C)nc(N(C)C)n2)ccc1=O`, 7.02%; to `COc1ccc(C2CC(c3ccccc3)=NN2C(=O)CSc2nccc(=O)[nH]2)cc1` (stereo not given), -0.2%. Turning to `CCOC(=O)c1ccc(NC(=S)N2CCCC2)cc1`, the inhibition was 1.46%. To `COc1ccc(CCNc2cc(C)nc3c(-c4ccc(Cl)cc4)c(C)nn23)cc1OC` belongs 76.3% (active); to `COc1ccc(CN(Cc2ccco2)S(=O)(=O)c2ccc(S(=O)(=O)N3CCCC3)cc2)cc1`, -4.09%; to `CCc1c(C)nc2cc(-c3cccs3)[nH]n2c1=O`, 6.8%. As for `CCOC(=O)c1sc2nc(C)nc(Nc3ccc(OC)c(OC)c3)c2c1C`, the inhibition is -0.22%. The figure for `Cc1ccccc1NC(=O)CSC1=NCCN1` is -2.55%. For the molecule `COc1ccc2c(c1OC)C(=O)OC2c1c(O)nc(SC)n(-c2ccccc2)c1=O` (stereo not given), the inhibition is -6.91%. Take `C=CCN(c1ccc(Cl)cc1)S(=O)(=O)c1cccc(C(=O)OCC(=O)N(C)C)c1`: the inhibition was -0.9%. With `COc1cc(CNc2ncn[nH]2)ccc1OCc1ccccc1C`, the inhibition is -5.58%. The figure for `Cc1ccc(C(=O)COc2cccc(NC(=O)c3ccco3)c2)cc1` is 64.6% (active); for `CC(=O)N1CCCc2cc(S(=O)(=O)CCC(=O)N3CCN(c4ccccc4)CC3)ccc21` it is -3.41%; for `CC(C)(C)c1nc(NCC2CCCO2)c2nnn(Cc3ccccc3)c2n1` (stereo not given) it is 2.46%. The figure for `CCOc1cc(C)c(Cl)cc1S(=O)(=O)n1nnc2ccccc21` is 1.2%. To `COc1cc(/C=C/C2=CC(C)(C)NC(=S)N2)cc(OC)c1OC` belongs 0.1%; to `CN(C)CCOCCOc1ccc(Cl)c2ccccc12`, 98.1% (active); to `Cn1cc(Cl)c(C(=O)NNC(=S)Nc2cccc(Cl)c2)n1`, -7.35%. Take `O=C(CCNC(=O)Cn1ccc2ccccc2c1=O)NCCC1=CCCCC1`: the inhibition is -3.42%. Take `Cc1ccc(CC(=O)Nc2cccc(C#N)c2)cc1`: the inhibition is -0.29%.

Regarding `Cc1nc2c(-c3ccc(F)cc3)c(C)nn2c(C)c1CCC(=O)NCc1ccco1`, the inhibition was -2.49%.

As to `Nc1ccc(S(=O)(=O)Nc2nccc(/C=C/c3ccc(Br)s3)n2)cc1`, the inhibition is 1.78%.

With `COc1ccc(OC)c2[nH]c(=O)c(CCNC(=O)C(=O)c3c[nH]c4ccccc34)cc12`, the inhibition was -6.77%. For `CCC(C)CN1CCC(CO)(Cc2ccccc2Cl)CC1` (stereo not given), the inhibition was 82.2% (active). As to `CCCCNc1nc2c(c(=O)n(C)c(=O)n2C)n1Cc1cccc(OC)c1`, the inhibition is 4.44%. In the case of `COc1ccccc1CNC(=O)CNC(=O)c1cn(-c2ccccc2OC)c(=O)c2ccccc12`, the inhibition was -2.45%. To `Cc1cccc(CC(=O)N2CCN=C2SCc2ccc([N+](=O)[O-])cc2)c1` belongs 88.4% (active); to `Cc1cc(C)n(-c2ccc3nncn3n2)n1`, -5.45%. `Clc1ccc(-c2nnc(-c3ccccc3)nc2N2CCSCC2)cc1`: the inhibition is 58.6% (active). To `Cc1ccccc1Nc1nc(N)nc(CSc2nnc3ccccn23)n1` belongs -7.89%; to `Cc1ccc2nsnc2c1S(=O)(=O)N1CCCC1C(=O)O` (stereo not given), -8.56%; to `COC(=O)c1ccc(CSc2nncn2N)cc1`, -3.29%. The figure for `Cc1cc(NC(=O)CCC(=O)N(c2cccc(F)c2)C(C(=O)NC2CCCC2)c2ccncc2)no1` (stereo not given) is -6.83%. The figure for `COc1cc2nc(CN(C)Cc3ccc(F)cc3)[nH]c(=O)c2cc1OC` is 9.19%. `CCN(CC)CC(=O)Nc1sc2c(c1C(=O)c1ccccc1C)CCC2`: the inhibition was 47.2%. To `CCOC(=O)c1cc(-c2ccc(F)cc2)n(CC(=O)NCc2ccccn2)c1C` belongs 3.59%; to `NS(=O)(=O)c1ccc(CCNC(=O)c2ccc([N+](=O)[O-])cc2[N+](=O)[O-])cc1`, -7.26%; to `COCC(C)NC(=O)c1ccc(Cl)c(Cl)c1` (stereo not given), -3.5%. To `CN(C)N(C)C(=O)C(O)(c1ccccc1)c1ccccc1` belongs -4.98%.

For `Nc1ccc(C(=O)NCc2ccccc2)cc1`, the inhibition was -6.94%. The figure for `c1ccc(COc2ccccc2CNCc2cccnc2)cc1` is 75% (active). On to `COc1cccc(NC(=O)c2nn(C34CC5CC(CC(C5)C3)C4)cc2[N+](=O)[O-])c1`, for which the inhibition is 66.2% (active). Take `O=C(Nc1nc2cc3c(cc2s1)OCCO3)c1cccc(S(=O)(=O)N2CCOCC2)c1`: the inhibition was 99.1% (active). With `COc1cc(NS(=O)(=O)c2ccccc2)ccc1-n1nc(C)cc1C`, the inhibition was -5.46%. In the case of `O=C(CN1CCCCCC1)NCCN1C(=O)S/C(=C\c2ccccc2Cl)C1=O`, the inhibition was 1.89%.

As to `CNc1[nH]ncc1[N+](=O)[O-]`, the inhibition is -7.01%. Take `CC(=O)N1C(C)c2ccccc2C(C)(C)CC12CCCCC2` (stereo not given): the inhibition was 10.5%.

Regarding `CCO[C@H]1OC(C(=O)NCc2ccccc2)=C[C@@H](c2coc3ccccc3c2=O)[C@@H]1CCCO`, the inhibition was 8.75%. To `CCOC(=O)C1CCCN(C(=O)COc2ccc(N(C)S(=O)(=O)c3ccc(C)cc3)cc2)C1` (stereo not given) belongs 27.7%; to `CC1(c2ccccc2)CC(C)(C)N(C(=O)c2cc([N+](=O)[O-])cc([N+](=O)[O-])c2)c2ccccc21` (stereo not given), 99.6% (active). As for `CC1(C)CN=C(N2CCN(c3ncnc4sc5c(c34)CCCC5)CC2)S1`, the inhibition was 100% (active). In the case of `O=S(=O)(c1ccc(OCC(O)CN2CCN(c3ccccc3Cl)CC2)cc1)N1CCOCC1` (stereo not given), the inhibition is 68.2% (active). To `O=[N+]([O-])c1ccc(N2CCN(S(=O)(=O)c3ccc4ccccc4c3)CC2)cc1NCc1ccco1` belongs -0.79%; to `C=CCn1c(SCc2c(C(=O)OC)sc(N)c2C(=O)OC)nnc1-c1ccc(Cl)cc1`, 50.9% (active).

As for `CC(C)(C)NC(=O)C(=O)NCc1ccncc1`, the inhibition was 77.7% (active). The figure for `CCOC(=O)Cc1ncccc1C(=O)Nc1ccc(OC(F)(F)F)cc1` is -5.35%; for `Cc1noc(C)c1S(=O)(=O)Nc1ccc(C(=O)N2CCN(c3ccc(F)cc3)CC2)cc1` it is 4.11%.

For `CCOc1cc(N2CCOCC2)c(OCC)cc1NC(=O)c1ccc(C)s1`, the inhibition was 6.96%. The figure for `O=C1N(c2ccc(Cl)cc2)C(c2ccc(Cl)cc2)N2CCCN12` (stereo not given) is -2.86%; for `CCCNC(=O)c1ccccc1NC(=O)CSCc1ccc(OC)cc1` it is 9.43%; for `O=C(NCc1ccco1)C1(c2ccc(Cl)cc2)CCCC1` it is 76.6% (active). As to `CCOC(=O)CSC1=N/C(=C/c2ccc(-n3cncn3)cc2)C(=O)N1C(C)=O`, the inhibition is 8.27%. As to `COc1ccc(OC)c(C(c2nnnn2C(C)(C)C)N2CCc3ccccc3C2)c1` (stereo not given), the inhibition is 88.9% (active). The figure for `O=[N+]([O-])c1ccc2oc(-c3cccc(O)c3)nc2c1` is -1.6%. Turning to `CCOC(=O)Cc1csc(NC(=O)Nc2ccccc2)n1`, the inhibition is 0.22%. As to `CC(C)NC(=O)NC(=O)CSc1nnc(-c2ccccc2F)n1N`, the inhibition was -1.13%.

For the molecule `Cc1ccc2c(C(=O)CN3CCCC3)c(C)[nH]c2c1`, the inhibition is 8.69%. The figure for `O=[N+]([O-])c1ccc2[nH]c3c(c2c1)CCCC3O` (stereo not given) is -1.72%; for `CN(C)c1ccc(/C=N/Nc2cc(N3CCOCC3)nc(N3CCOCC3)n2)cc1` it is -7.95%; for `O=C(CCN1CCN(c2ccccc2)CC1)NNC(=S)Nc1ccccc1` it is -9.65%. The figure for `NC(=O)c1ccc(NC(=O)COC(=O)c2c3c(nc4ccccc24)/C(=C\c2ccc4c(c2)OCO4)CCC3)cc1` is 18.2%; for `COc1cc(CNC2CCCCC2)c(Br)cc1OC1CCCC1` it is 60.8% (active); for `CC1(c2cccc([N+](=O)[O-])c2)CC(C)(C)N(C(=O)c2ccccc2)c2ccccc21` (stereo not given) it is 22.4%. For `COCCn1c(N)c(N(Cc2ccccc2)C(=O)C2CCCCC2)c(=O)[nH]c1=O`, the inhibition is -6%. `O=C(CCN1C(=O)C2C3C=CC(C3)C2C1=O)Nc1ccccc1F` (stereo not given): the inhibition was -3.49%. To `Cc1ccc(SCCC(=O)NCc2ccccn2)cc1` belongs 3.06%; to `CC(C)(C)[C@H]1C=C(C(=O)NCc2ccccc2)O[C@@H](OCc2ccc(CO)cc2)C1`, 20.8%. With `CC(=O)C1(C)N(O)C(C)(C)C(c2cccs2)=[N+]1[O-]` (stereo not given), the inhibition was -4.97%. As for `CC(C)C(=O)Nc1oc(-c2ccccc2)cc1C#N`, the inhibition was 0.64%.

Regarding `Cc1ccccc1Nc1nc(N)nc(CSc2ccccc2)n1`, the inhibition is 58.8% (active).

For the molecule `O=C(Nc1ccncc1)c1cc(-c2ccccn2)nc2ccc(Br)cc12`, the inhibition is 2.98%. Turning to `COc1ccc(-c2csc(NC(=O)CCCc3cccs3)n2)cc1`, the inhibition is 10.5%. `CCN(CC(=O)NC1CCS(=O)(=O)C1)S(=O)(=O)c1ccccc1` (stereo not given): the inhibition was 47.9%.

Regarding `Cc1cc(C(=O)NNC(=O)c2cccc(S(=O)(=O)N3CCOCC3)c2)c2ccccc2n1`, the inhibition was -9.98%.
